Measurements taken from article PMC4336329 (PLoS ONE, 2015).
Among all 310,000 compounds or so, about 14,000 (4.5%) showed an effect of 50% or more. Effects have a minus sign here. Shown is part of a subset that was picked to be rich in strong results.

The molecules below were run against human ether-à-go-go-related gene (hERG) potassium channel (human, UniProt Q12809) (assay: primary screen, population patch clamp on CHO cells stably expressing hERG; higher = less effect of the substance).
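Note: peak tail current of the secondary pulse compared with the same well before compound.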

human ether-à-go-go-related gene (hERG) potassium channel, sequence (Q12809 whole entry, looked up): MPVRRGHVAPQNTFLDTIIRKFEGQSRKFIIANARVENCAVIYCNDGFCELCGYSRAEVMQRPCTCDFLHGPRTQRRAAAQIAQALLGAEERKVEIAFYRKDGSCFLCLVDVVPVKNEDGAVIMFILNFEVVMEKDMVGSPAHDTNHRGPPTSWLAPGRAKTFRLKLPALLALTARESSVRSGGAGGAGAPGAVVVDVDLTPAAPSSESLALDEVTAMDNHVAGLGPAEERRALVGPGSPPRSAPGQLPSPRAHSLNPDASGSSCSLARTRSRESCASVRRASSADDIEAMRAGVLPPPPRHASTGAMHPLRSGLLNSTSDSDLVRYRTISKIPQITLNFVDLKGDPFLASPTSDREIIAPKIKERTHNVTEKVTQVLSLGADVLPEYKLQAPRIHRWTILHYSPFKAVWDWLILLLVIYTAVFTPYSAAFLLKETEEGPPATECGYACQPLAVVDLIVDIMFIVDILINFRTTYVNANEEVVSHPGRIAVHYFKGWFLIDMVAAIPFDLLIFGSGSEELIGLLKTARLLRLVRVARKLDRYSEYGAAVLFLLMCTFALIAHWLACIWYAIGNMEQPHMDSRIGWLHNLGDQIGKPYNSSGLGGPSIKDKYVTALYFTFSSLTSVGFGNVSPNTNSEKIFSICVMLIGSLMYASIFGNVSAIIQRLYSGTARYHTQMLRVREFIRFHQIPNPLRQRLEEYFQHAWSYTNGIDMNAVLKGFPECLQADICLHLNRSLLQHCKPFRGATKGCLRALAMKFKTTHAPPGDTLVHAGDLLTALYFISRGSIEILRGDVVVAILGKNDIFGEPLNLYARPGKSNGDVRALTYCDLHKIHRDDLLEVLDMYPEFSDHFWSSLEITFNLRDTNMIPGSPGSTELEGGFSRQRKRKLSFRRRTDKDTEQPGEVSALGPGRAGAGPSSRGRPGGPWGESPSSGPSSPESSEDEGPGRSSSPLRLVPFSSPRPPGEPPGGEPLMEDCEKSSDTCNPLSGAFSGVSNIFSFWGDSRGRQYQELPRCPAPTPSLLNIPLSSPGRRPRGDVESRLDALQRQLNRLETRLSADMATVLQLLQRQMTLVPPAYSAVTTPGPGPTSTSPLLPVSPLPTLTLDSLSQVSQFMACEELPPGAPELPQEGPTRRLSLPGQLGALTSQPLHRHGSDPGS

SMILES	hERG current change (%, negative = inhibition) at 10uM [%]
CN(C)S(=O)(=O)c1ccc(NC(=O)CN2C(=O)NC3(CCCC3)C2=O)cc1	8.41
Cn1c(C(=O)N2CCN(C(=O)c3ccco3)CC2)cc2c(=O)n3ccccc3nc21	-14.5
C/C=C/c1ccc(OCCCCN2C(=O)NC(C)(C)C2=O)c(OC)c1	-7.09
CCCOc1ccc(C(=O)CCN2CCCCC2)cc1.Cl	-31.6
O=C(CN1CCN(S(=O)(=O)c2ccc(Br)cc2)CC1)N/N=C/c1ccncc1	-70.6
CC1CCC(NC(=O)CCS(=O)(=O)c2ccc3c(c2)CC(C)N3C(=O)C2CC2)CC1 (centres unmarked)	7.85
O=S(=O)(c1ccccc1)N1CCN(c2cc(-c3ccccc3)nc3ncnn23)CC1	-11.8
CCCc1cc(=O)oc2cc(OCC(=O)NCCCn3ccnc3)ccc12	-47.1
Cc1ccc(N(CC(O)CN2CCCC2)S(=O)(=O)c2ccc(C)cc2)cc1.Cl (centres unmarked)	-76.4
O=C1C=C(NCc2ccc(Cl)cc2)CC(c2ccco2)C1 (centres unmarked)	-82.2
CC(C)C(=O)N1CCN(c2ccccc2NC(=O)c2cc([N+](=O)[O-])ccc2N2CCOCC2)CC1	-67.2
C#CCOCCOCCOCCNc1nc(N2CCN(C(=O)CCCCCCCCCCNC(=O)[C@H](CO)n3cc(CCCSC)nn3)CC2)nc(N2CCN(C(=O)CCCCCCCCCCNC(=O)[C@@H]([C@H](C)O)n3cc(C)nn3)CC2)n1	8.18
CCN(CC(=O)Nc1ccccc1OC)C(=O)c1ccc(NS(=O)(=O)c2ccc(C(C)=O)cc2)cc1	0.13
Cc1ccc(C(=O)CSc2cc(C)[nH]c(=O)n2)cc1	6.76
O=[N+]([O-])c1ccc(N2CCN(c3ccc(Cl)nn3)CC2)c(Cl)c1	-23.7
COc1cccc(C(=O)Nc2cc(-c3cn4cccnc4n3)ccc2C)c1	-12
CC(Oc1ccc(Br)cc1)C(=O)NCC(C)(C)N1CCOCC1 (centres unmarked)	-26
FC(F)(F)c1ccc(CNCCc2ccc3c(c2)OCO3)cc1.O=C(O)C(=O)O	-60.3
CC1CCN(Cc2ccc(NC(=O)C3CCN(c4nnc(-n5cccc5)s4)CC3)cc2)CC1	1.05
Cc1ccc(NC(=S)N2CCCC2)cc1Cl	11.5
Cc1c(OCC(N)=O)ccc2c(-c3ccccc3)cc(=O)oc12	5.53
Oc1c(C(c2cccs2)N2CCN(c3ccccc3)CC2)ccc2cccnc12 (centres unmarked)	7.17

SMILES	hERG current change (%, negative = inhibition) at 10uM [%]
CCOc1ccc(C(C)(C)C)cc1S(=O)(=O)Nc1ccncc1	17
OCC1(CCOc2ccccc2)CCN(Cc2ccncc2)CC1	-41.5
CCOC(=O)N1CCN(CC(O)COc2ccccc2[N+](=O)[O-])CC1.Cl (centres unmarked)	-0.882
O=C(CCc1nc(-c2ccc(Cl)cc2)no1)NCc1ccccc1CN1CCOCC1	-65.5
CCN(CC)S(=O)(=O)c1cccc(NC(=O)c2cncc(Br)c2)c1	-69.9
CCC(=O)c1ccccc1OCCCN1CCC(Cc2ccccc2)CC1.O=C(O)C(=O)O	-78.5
CC(=O)Nc1ccc(NC(=O)c2ccc(-c3ccc([N+](=O)[O-])cc3)o2)cc1	-14.5
O=C(NN=C(c1ccccc1)c1ccccc1)C(CCl)C1CCCCC1 (centres unmarked)	-2.74
COc1ccc(N2C(=O)CC(Nc3cccc(C(C)=O)c3)C2=O)cc1OC (centres unmarked)	7.07
OC1(c2cccc(C(F)(F)F)c2)CCN(Cc2nc(-c3cnccn3)no2)CC1	-0.399
COc1ccccc1NS(=O)(=O)c1cccc(C(=O)NCc2ccccn2)c1	13.2
O=C(N/N=C/c1ccc2c(c1)OCO2)c1ccc(Cl)cc1Cl	20.3
Brc1ccccc1-c1nc(-c2ccccc2)no1	5.04
Cc1nc2nc(C)c(CCC(=O)N3CCN(c4ccccc4)CC3)c(C)n2n1	-56.2
CN(C)S(=O)(=O)c1cccc(NC(=O)c2sccc2-c2ccccc2)c1	-26.1
Cc1cc(C(F)(F)F)nc(CCNCc2c(C(=O)N3CCCC3)nc3ccccn23)n1	-14.4
Cn1c(N2CCC(C(N)=O)CC2)nc2c1c(=O)n(Cc1ccc(Cl)cc1)c(=O)n2C	-58.5
Cc1sc(NC(=O)c2ccco2)c(C(c2cccnc2)N2CCN(CCO)CC2)c1C (centres unmarked)	-20.9
O=S(=O)(c1ccccc1)N(CC(O)CN1CCCC1)c1ccccc1 (centres unmarked)	-19
Cc1cccc(Nc2nc(N)nc(CN3CCN(c4ccc(F)cc4)CC3)n2)c1	-73.3
O=[N+]([O-])c1ccc(-c2nnc(-c3ccccc3)c(NCCCO)n2)cc1	-67.3
Cc1ccc(S(=O)(=O)N2CCN(CC(=O)N/N=C\c3ccc(O)c(O)c3)CC2)cc1	-8.76

SMILES	hERG current change (%, negative = inhibition) at 10uM [%]
C[C@@H](CSc1ccc(Br)cc1)CN1CC[C@H](O)CCC1=O	-12
COc1cc(OC)cc(C(=O)NNC(=O)CCOc2ccccc2OC)c1	7.89
CCOC(=O)c1c(C)[nH]c(C)c1S(=O)(=O)N1CCCCC1	15.9
COc1ccc(C2(C(=O)NCCCN(C)C)CCOCC2)cc1	7.45
COc1ccccc1CNC(=O)CCC(=O)N1C[C@H]2C[C@@H](C1)c1cccc(=O)n1C2	-5.65
Cc1ccc(S(=O)(=O)N2CCN(Cc3ccccc3)CC2)c(C)c1N(C)S(=O)(=O)c1ccccc1	5.81
CCCn1c(SCN2C(=O)c3ccccc3C2=O)nc2cc(Cl)ccc2c1=O	16.5
CCc1ccc(OCC2NCCc3cc(OC)c(OC)cc32)cc1 (centres unmarked)	-45.2
COC(=O)c1ccc2nc(C)cc(Nc3ccccc3C)c2c1.Cl	-47.5
O=C(CSc1nnc(-c2cccnc2)n1Cc1ccco1)c1ccc(Cl)c(Cl)c1	-45.2
CCc1ccc(CN(C)CC(=O)Nc2sccc2C#N)cc1	-16.4
O=C(COc1ccccc1)N1CCN(S(=O)(=O)c2cccc([N+](=O)[O-])c2)CC1	-47.3
O=C(NCc1ccccc1)c1ccc(CS(=O)(=O)Cc2ccccc2F)o1	-5.62
CC1CCC(C(C)C)C(OC(=O)C[n+]2cc(-c3ccc(Cl)cc3)n3c2CCCCC3)C1.[Cl-] (centres unmarked)	-79.4
CC(C)C(=O)NS(=O)(=O)c1ccc(N)cc1	8.54
CN1CCN(C(=O)c2cc3cc(Cl)ccc3[nH]2)CC1.Cl	-35.7
COc1cc2cc(CN(Cc3cccnc3)C(=O)NCc3ccccc3)c(=O)[nH]c2cc1OC	-12.6
O=C(CCC1N=C2c3ccccc3N=C(SCc3ccc(F)cc3)N2C1=O)NCc1ccco1 (centres unmarked)	-70.9
O=C(NCCc1ccccc1Cl)c1cc(COc2ccc(F)cc2F)on1	7.59
COc1ccc(C(C(=O)NC2CCCCC2)N(C(=O)c2ccccn2)c2cccnc2)cc1 (centres unmarked)	22.4
OC(COc1cccc2ccccc12)CN1CCCC1 (centres unmarked)	-29.4
CCOC(=O)N1CCc2c(sc(NC(=O)CCS(=O)(=O)c3ccccc3)c2C(N)=O)C1	-10.8

SMILES	hERG current change (%, negative = inhibition) at 10uM [%]
COc1cccc(C2CC(c3ccccc3Cl)n3nnnc3N2)c1 (centres unmarked)	-12.1
CN(C)C(C)(C)C#CCC(c1ccccc1)c1ccccc1.Cl	-55.9
Cc1cc(N2CCN(C(=O)c3ccco3)CC2)nc(-c2ccccc2)n1	-65.4
CCOC(=O)C1(C)C=C(Nc2ccccc2)C(=O)N1c1ccccc1 (centres unmarked)	25.7
CNCC(O)COc1ccccc1 (centres unmarked)	-5.69
CCOC(=O)N1CCN(c2nc(-c3cccs3)nc3ccccc23)CC1	-1.74
Cc1c(NC(=O)c2ccccc2NC(=O)COc2ccccc2)cccc1C(=O)O	14.2
NC(=O)c1cn(-c2ccccc2)nc1-c1cccnc1	-1.67
COc1cccc(C(=O)Oc2ccc3ccc(=O)oc3c2)c1	42.3
COC(=O)c1ccccc1NC(=O)c1ccc(COc2ccc(C)c(C)c2)o1	11.9
Cc1ccc(-n2cc(CNC(C)c3cnn(C)c3)c(-c3ccc(F)cc3)n2)cc1 (centres unmarked)	-40
Cc1ccc(S(=O)(=O)NCCC(=O)Nc2ccc(C)c(Cl)c2)cc1C	-1.46
Cc1ccc(NC(=O)C2=C(C(=O)O)CCCC2)cc1F	7.33
COC(=O)[C@@]12CCCCN1[C@H](c1ccc(SC3CCCCC3)c(OC)c1)[C@@H]1C(=O)N(C)C(=O)[C@@H]12.O=C(O)C(F)(F)F	19.8
CCN(CCCNC(=O)c1cc2c(-c3cccc(OC)c3)nn(C)c2s1)Cc1ccccc1	-68.1
C/C(=C1\SC(N2CCOCC2)=NC1=O)c1ccccc1	-12.5
COc1ccc(-c2nnc(SCC(=O)N(Cc3ccccc3)C(C)(C)C)o2)cc1OC	-22.9
O=C(CCNC(=O)C1CCN(S(=O)(=O)c2ccccc2)CC1)NCc1ccc(Cl)cc1	8.88
C=CCNc1c2c(nc3ncnn13)CC(C)CC2 (centres unmarked)	-14.8
S=C1SCN(Cc2cccnc2)CN1Cc1cccnc1	-20.9
